The structures appear in SMILES notation.

Assay [1] deals with Fibroblast growth factor receptor 4 (Homo sapiens) (UniProt P22455). The following applies: at 1 µM.
Assay [2] deals with Tyrosine-protein kinase Fgr (Homo sapiens) (UniProt P09769). The following applies: at 0.1 µM.
The target is the same in assay [3]. The following applies: at 1 µM.
The target of assay [4] is Vascular endothelial growth factor receptor 1 (Homo sapiens) (UniProt P17948). The following applies: at 0.1 µM.
Assay [5] shares this target. To be noted: at 1 µM.
The target in assay [6] is Receptor-type tyrosine-protein kinase FLT3 (Homo sapiens) (UniProt P36888). The following applies: at 0.1 µM.
Assay [7] shares this target. The following applies: at 1 µM.
Assay [8] relates to T1, Receptor-type tyrosine-protein kinase FLT3 (Homo sapiens), P36888 [D835Y].
T1 sequence (whole entry): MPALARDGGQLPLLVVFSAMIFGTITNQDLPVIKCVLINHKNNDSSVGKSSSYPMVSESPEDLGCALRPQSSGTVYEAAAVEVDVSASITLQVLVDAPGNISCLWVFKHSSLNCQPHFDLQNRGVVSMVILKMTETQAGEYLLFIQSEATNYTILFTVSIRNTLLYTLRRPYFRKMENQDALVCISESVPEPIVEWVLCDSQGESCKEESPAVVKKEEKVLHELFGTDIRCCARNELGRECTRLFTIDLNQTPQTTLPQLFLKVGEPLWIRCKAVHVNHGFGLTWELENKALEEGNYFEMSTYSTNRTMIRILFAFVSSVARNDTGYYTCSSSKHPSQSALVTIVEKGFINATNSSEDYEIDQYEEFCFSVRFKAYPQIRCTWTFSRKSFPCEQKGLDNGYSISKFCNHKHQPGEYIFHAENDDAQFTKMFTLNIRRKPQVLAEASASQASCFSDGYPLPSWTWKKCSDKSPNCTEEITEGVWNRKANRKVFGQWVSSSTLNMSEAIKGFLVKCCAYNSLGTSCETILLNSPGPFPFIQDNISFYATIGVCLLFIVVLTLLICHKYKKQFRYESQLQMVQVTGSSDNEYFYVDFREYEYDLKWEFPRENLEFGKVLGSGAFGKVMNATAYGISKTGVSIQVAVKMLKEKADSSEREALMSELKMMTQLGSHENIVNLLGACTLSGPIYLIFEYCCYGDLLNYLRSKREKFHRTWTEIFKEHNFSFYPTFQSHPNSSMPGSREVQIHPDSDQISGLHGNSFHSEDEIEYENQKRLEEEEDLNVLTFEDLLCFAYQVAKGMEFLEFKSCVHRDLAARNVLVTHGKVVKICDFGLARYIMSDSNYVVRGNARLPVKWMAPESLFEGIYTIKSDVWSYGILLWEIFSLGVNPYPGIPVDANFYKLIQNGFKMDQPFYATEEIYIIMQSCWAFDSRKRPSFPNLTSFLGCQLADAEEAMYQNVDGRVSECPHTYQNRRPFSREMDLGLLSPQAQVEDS
The following applies: at 0.1 µM.

The target in assay [9] is Non-receptor tyrosine-protein kinase TYK2 (Homo sapiens) (UniProt P29597). To be noted: at 1 µM.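 Note: values are mean percent inhibition of TYK2 kinase.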
Sequence of Non-receptor tyrosine-protein kinase TYK2 (Homo sapiens) (P29597 whole entry): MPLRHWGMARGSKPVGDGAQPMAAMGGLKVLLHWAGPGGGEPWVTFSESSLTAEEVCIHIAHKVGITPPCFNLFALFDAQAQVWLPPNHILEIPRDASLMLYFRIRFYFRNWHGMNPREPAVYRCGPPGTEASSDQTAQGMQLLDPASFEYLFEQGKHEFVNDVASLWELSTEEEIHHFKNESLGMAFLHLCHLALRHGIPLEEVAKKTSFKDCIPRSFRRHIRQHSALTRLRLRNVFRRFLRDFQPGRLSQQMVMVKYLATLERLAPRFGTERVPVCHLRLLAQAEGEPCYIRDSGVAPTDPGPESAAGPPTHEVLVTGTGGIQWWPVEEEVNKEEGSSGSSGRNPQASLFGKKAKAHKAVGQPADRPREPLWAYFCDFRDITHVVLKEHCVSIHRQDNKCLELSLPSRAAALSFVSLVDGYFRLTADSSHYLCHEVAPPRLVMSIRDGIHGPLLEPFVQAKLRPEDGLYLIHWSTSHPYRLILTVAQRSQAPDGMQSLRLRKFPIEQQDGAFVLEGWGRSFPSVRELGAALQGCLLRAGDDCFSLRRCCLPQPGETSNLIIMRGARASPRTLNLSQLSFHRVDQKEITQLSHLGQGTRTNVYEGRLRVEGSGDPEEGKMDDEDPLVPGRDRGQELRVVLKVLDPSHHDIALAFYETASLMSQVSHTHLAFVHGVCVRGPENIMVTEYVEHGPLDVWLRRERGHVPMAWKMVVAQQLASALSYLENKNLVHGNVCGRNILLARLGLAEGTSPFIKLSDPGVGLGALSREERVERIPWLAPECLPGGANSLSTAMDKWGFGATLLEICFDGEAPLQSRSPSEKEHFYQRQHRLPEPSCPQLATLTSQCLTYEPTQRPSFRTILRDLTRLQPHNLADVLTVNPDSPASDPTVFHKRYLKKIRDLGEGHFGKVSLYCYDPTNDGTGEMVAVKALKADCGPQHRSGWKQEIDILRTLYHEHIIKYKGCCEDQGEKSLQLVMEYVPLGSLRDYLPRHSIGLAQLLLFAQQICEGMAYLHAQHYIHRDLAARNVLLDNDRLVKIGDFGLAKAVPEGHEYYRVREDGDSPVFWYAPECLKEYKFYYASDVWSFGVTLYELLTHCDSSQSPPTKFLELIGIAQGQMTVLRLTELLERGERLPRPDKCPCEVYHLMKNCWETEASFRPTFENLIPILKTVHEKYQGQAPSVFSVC
Assay [10] addresses T2, Tyrosine-protein kinase receptor TYRO3 (Homo sapiens) (UniProt Q06418).
T2 sequence (whole entry): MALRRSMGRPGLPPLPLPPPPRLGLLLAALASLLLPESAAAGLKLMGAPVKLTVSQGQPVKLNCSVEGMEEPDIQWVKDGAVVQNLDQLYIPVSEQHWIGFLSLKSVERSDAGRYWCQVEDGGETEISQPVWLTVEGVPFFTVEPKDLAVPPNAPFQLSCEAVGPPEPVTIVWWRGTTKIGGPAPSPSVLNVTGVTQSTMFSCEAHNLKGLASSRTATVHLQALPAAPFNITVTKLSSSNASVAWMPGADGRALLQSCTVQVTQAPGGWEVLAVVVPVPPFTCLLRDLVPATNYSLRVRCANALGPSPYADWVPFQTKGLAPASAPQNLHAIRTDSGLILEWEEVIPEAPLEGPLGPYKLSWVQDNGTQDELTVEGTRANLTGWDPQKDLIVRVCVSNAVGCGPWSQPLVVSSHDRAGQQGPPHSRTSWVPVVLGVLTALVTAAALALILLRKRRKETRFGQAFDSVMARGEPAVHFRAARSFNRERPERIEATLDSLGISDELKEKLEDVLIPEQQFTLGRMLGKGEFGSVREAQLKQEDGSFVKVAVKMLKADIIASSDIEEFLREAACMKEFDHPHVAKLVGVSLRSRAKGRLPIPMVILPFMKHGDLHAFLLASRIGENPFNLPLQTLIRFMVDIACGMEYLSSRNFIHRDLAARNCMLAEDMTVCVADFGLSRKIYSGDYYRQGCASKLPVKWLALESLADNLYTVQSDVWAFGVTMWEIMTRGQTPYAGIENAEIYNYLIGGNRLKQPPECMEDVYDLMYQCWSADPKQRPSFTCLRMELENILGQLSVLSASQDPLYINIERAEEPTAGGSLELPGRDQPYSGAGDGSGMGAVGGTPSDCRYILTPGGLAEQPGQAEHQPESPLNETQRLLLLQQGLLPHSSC
The following applies: at 0.1 µM.

Assay [11] deals with T2, Tyrosine-protein kinase receptor TYRO3 (Homo sapiens). The following applies: at 1 µM.
The target of assay [12] is Tyrosine-protein kinase Yes (Homo sapiens) (UniProt P07947). The following applies: at 0.1 µM.
Sequence of Tyrosine-protein kinase Yes (Homo sapiens) (P07947 2-543 limits assumed): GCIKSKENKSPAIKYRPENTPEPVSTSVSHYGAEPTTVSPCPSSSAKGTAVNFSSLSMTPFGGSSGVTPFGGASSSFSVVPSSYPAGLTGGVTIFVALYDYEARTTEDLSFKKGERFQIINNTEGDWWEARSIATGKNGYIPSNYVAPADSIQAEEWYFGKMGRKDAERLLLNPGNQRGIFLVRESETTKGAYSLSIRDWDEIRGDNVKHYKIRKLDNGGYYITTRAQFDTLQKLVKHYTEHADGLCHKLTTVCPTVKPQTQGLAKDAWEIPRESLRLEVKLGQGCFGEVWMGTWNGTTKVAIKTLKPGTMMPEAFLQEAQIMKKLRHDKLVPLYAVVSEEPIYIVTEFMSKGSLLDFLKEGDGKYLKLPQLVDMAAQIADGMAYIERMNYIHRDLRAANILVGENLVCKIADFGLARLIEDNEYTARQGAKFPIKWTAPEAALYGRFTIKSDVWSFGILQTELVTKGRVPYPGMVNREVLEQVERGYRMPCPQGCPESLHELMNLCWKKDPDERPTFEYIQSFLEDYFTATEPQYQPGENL
For assay [13] the target is unchanged. The following applies: at 1 µM.
The target of assay [14] is T3, Tyrosine-protein kinase ZAP-70 (Homo sapiens) (UniProt P43403).
T3 sequence (whole entry): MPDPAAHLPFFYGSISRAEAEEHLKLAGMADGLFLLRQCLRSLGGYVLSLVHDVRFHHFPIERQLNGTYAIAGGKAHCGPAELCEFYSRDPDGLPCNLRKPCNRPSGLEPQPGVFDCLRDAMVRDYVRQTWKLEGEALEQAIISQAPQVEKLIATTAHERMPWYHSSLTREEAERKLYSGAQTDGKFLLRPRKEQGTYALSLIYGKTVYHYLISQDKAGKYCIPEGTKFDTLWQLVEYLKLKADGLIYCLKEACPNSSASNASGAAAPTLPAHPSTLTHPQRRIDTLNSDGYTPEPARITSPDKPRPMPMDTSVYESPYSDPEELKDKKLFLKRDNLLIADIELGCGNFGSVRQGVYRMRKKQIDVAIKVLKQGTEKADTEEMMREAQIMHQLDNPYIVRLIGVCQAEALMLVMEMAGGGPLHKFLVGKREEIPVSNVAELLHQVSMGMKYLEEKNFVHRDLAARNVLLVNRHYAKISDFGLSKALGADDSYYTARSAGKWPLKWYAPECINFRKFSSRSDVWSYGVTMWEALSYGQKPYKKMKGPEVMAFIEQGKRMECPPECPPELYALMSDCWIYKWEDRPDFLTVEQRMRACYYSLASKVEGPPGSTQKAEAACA
To be noted: at 0.1 µM.

The target in assay [15] is T3, Tyrosine-protein kinase ZAP-70 (Homo sapiens). To be noted: at 1 µM.
The target of assay [16] is Serine/threonine-protein kinase B-raf (Homo sapiens) (UniProt P15056). To be noted: at 0.1 µM.
Sequence of Serine/threonine-protein kinase B-raf (Homo sapiens) (P15056 whole entry): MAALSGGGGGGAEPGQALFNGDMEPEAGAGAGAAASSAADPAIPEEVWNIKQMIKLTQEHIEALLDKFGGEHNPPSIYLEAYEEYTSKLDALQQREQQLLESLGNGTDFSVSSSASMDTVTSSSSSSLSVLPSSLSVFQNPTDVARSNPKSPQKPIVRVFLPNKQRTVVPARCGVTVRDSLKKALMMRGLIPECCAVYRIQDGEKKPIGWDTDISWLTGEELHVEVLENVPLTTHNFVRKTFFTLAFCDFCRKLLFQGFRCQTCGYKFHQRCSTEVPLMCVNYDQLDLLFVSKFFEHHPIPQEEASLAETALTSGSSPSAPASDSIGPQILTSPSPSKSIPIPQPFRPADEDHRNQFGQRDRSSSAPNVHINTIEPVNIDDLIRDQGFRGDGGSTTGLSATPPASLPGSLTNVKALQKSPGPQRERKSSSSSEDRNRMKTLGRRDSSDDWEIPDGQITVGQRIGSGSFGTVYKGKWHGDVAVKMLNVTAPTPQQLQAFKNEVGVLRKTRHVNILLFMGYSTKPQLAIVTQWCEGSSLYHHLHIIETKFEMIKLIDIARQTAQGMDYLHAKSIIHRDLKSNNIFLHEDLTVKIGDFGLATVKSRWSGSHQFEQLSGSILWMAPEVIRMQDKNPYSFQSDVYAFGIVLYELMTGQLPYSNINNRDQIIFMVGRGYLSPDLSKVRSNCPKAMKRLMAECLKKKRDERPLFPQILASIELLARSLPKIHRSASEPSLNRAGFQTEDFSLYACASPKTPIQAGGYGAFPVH
Assay [17] has the same target. To be noted: at 1 µM.
Assay [18] deals with Serine/threonine-protein kinase B-raf (Homo sapiens), P15056 [V600E]. To be noted: at 0.1 µM.
Sequence of Serine/threonine-protein kinase B-raf (Homo sapiens), P15056 [V600E] (P15056 whole entry V600E): as the sequence (P15056 whole entry) above, with V600E counted along it
Assay [19] shares this test system. The following applies: at 1 µM.
Assay [20] concerns the target RAF proto-oncogene serine/threonine-protein kinase (Homo sapiens) (UniProt P04049). To be noted: at 0.1 µM.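 Note: values are mean CRAF kinase inhibition from profiling of the GSK Published Kinase Inhibitor Set.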

Sequence of RAF proto-oncogene serine/threonine-protein kinase (Homo sapiens) (P04049 whole entry): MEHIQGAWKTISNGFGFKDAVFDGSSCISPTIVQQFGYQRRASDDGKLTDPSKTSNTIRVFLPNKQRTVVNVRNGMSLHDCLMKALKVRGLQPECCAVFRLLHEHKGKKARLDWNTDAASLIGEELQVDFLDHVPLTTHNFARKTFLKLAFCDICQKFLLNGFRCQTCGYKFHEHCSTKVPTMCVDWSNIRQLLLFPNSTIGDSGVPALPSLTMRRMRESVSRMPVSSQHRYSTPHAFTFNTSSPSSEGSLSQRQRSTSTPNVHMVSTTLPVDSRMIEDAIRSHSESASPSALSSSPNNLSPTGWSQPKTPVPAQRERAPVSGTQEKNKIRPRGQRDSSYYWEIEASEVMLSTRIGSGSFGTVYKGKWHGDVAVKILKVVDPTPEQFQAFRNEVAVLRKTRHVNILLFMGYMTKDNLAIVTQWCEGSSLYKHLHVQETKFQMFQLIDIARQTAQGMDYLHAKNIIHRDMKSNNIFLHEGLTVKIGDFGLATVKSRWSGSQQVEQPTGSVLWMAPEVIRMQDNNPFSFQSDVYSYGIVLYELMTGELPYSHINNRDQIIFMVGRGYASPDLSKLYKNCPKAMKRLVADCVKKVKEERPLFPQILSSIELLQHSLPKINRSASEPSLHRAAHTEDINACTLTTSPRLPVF
Sequence of Fibroblast growth factor receptor 4 (Homo sapiens) (P22455 22-802 limits assumed): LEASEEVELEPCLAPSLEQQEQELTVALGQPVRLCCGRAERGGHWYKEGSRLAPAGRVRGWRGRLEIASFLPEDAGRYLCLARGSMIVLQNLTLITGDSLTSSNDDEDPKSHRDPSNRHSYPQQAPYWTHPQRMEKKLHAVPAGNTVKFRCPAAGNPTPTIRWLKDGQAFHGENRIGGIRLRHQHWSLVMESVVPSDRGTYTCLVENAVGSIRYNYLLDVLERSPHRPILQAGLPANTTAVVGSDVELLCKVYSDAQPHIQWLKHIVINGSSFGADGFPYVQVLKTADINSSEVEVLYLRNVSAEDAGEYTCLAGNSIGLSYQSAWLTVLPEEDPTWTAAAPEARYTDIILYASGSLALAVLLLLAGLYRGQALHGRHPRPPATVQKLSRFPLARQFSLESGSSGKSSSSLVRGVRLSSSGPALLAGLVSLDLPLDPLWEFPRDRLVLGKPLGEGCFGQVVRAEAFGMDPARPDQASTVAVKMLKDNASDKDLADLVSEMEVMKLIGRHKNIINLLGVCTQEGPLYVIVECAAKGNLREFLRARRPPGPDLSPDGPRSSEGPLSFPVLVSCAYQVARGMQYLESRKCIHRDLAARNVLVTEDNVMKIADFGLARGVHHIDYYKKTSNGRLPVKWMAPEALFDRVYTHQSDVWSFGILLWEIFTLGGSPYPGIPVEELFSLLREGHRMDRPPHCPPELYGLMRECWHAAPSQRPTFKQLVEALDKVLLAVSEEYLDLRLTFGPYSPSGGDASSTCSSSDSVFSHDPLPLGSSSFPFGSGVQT
Sequence of Tyrosine-protein kinase Fgr (Homo sapiens) (P09769 2-529 limits assumed): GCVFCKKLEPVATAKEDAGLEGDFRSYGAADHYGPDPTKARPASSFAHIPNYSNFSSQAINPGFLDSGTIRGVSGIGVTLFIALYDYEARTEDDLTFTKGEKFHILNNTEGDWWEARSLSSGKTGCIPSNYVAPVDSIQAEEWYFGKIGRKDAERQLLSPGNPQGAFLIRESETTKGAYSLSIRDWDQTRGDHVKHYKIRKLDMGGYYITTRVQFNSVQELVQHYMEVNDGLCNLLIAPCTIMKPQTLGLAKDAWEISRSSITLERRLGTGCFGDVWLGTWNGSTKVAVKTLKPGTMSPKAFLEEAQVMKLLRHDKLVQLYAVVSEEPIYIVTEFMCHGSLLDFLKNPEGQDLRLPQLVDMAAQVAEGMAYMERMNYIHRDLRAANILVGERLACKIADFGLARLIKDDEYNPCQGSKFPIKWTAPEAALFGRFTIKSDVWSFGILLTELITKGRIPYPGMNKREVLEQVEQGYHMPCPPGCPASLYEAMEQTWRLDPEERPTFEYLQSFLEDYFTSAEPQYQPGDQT

By inhibition is commonly meant the relative decrease from the control value, in per cent. Regarding `COc1cc(C=NNc2ncnc3c2cnn3Cc2ccccc2)ccc1O`, the inhibition in assay [1] is 4.03%; in assay [2], 11.8%; in [3] it was 52.1%; in assay [4], -1.46%; in assay [5] it was 1.82%; in assay [6], -1.99%. Besides, the inhibition in assay [7] is -1.02%; in [8] it was -4.43%; in assay [9] it was -1.56%; in assay [10] it was -1.07%; in assay [11], 7.59%; in assay [12] it was 14.6%. Besides, the inhibition was 30% in assay [13]; 2.67% in assay [14]; 1.13% in [15]; -5.44% in assay [16]; -5.52% in assay [17]; -5.58% in assay [18]. Besides, the inhibition in [19] was -4.22%; in assay [20] it was -0.2%.
Turning to `NC(=O)c1sc(-n2cnc3cc(C(F)(F)F)ccc32)cc1OCc1ccccc1Br`, the inhibition in assay [1] was -0.34%; in assay [2], 2.13%; in [3], 2.99%; in assay [4], -0.46%; in [5], -0.01%; in assay [6] it was 0.18%. Moreover, the inhibition in assay [7] is 3.13%; in assay [8], -3.16%; in assay [9] it was -3.05%; in assay [10] it was 1.7%; in assay [11] it was 2.02%; in assay [12] it was 2.56%. Moreover, the inhibition in assay [13] was 3.46%; in [14], -0.71%; in assay [15] it was 1.87%; in assay [16], 3.64%; in [17], 2.26%; in [18], 1.31%. In addition, the inhibition turned out to be 2.01% in assay [19] and 1.82% in assay [20].
As for `CCn1c(-c2nonc2N)nc2c(C#CCN)ncc(OCCCN)c21`, the inhibition in assay [1] amounted to 0.77%; in [2], 5.41%; in assay [3], 1.7%; in assay [4] it was 0.25%; in assay [5], 0.93%; in assay [6], 1.97%. Further, the inhibition is 0.52% in assay [7]; 2.12% in [8]; 5.33% in assay [9]; -0.44% in [10]; 3.68% in assay [11]; 0.61% in assay [12]. Also, the inhibition is 3.6% in assay [13]; 2.74% in assay [14]; 2.46% in [15]; -4.66% in [16]; -4.6% in assay [17]; -5.05% in [18]. The results for the inhibition in assay [19] and in assay [20] were -3.78% and 2.59%, respectively.
Consider `COc1cccc(-n2ncc3c(N/N=C/c4ccncc4)ncnc32)c1`, for which the inhibition in assay [1] turned out to be 7.56%; in assay [2] it was 29%; in assay [3] it was 70%; in [4], 1.64%; in assay [5], 27.6%; in assay [6], 7.06%. The inhibition in assay [7] amounted to 28.3%; in assay [8] it was 11.5%; in assay [9], 0.71%; in assay [10], 8.97%; in [11], 41.6%; in assay [12] it was 26.7%. The inhibition was 73% in assay [13]; 2.84% in [14]; 3.98% in assay [15]; 10.3% in [16]; 21.5% in assay [17]; 11% in assay [18]. Besides, the inhibition in [19] is 23.1%; in [20] it was -6.75%.
For `Cc1cc(-c2ccco2)cc(C)c1/C=C/c1cncc(-c2nn[nH]n2)c1`, the inhibition in assay [1] was 1.04%; in [2], 3.13%; in assay [3] it was 6.29%; in [4], -0.74%; in assay [5], 1.77%; in assay [6], 1.31%. Also, the inhibition in [7] was 1.79%; in assay [8], -3.95%; in assay [9] it was 2.63%; in assay [10] it was 0.37%; in assay [11], 0.02%; in assay [12] it was 1.68%. Besides, the inhibition in assay [13] is 6.08%; in assay [14] it was -1.84%; in assay [15] it was 0.77%; in assay [16], 1.61%; in assay [17] it was 1.61%; in [18], 1.63%. Further, the results for the inhibition in assay [19] and in assay [20] were 3% and -1.69%, respectively.
On to `NS(=O)(=O)c1ccc(N/C=C2\C(=O)Nc3ccc4ncsc4c32)cc1`, for which the inhibition in [1] came to 5.81%; in [2], 2.87%; in assay [3], 21.6%; in assay [4] it was 7.41%; in [5], 50.6%; in [6], 32.8%. Further, the inhibition in assay [7] is 79.5%; in assay [8] it was 40.4%; in assay [9] it was 41%; in assay [10] it was 3.07%; in assay [11] it was 24.1%; in [12] it was 2.73%. Moreover, the inhibition in assay [13] is 26.7%; in [14], -5.22%; in assay [15], 5.97%; in assay [16], 11%; in [17], 41%; in assay [18], 9.06%. The inhibition in assay [19] was 37.5%; in assay [20], -1.4%.
Turning to `Nc1nonc1-c1nc2cnccc2n1C1CCCCC1`, the inhibition was -1.15% in assay [1]; -0.56% in [2]; 6.63% in [3]; -1% in assay [4]; 4.33% in assay [5]; -0.01% in assay [6]. Also, the inhibition in assay [7] was 4.32%; in assay [8] it was 3.29%; in [9] it was 6.77%; in assay [10], -1.27%; in assay [11], -0.87%; in [12], 1.72%. In addition, the inhibition in [13] was 3.33%; in [14], -2%; in assay [15], -0.79%; in assay [16], -2.13%; in [17], 4.56%; in assay [18], -1.6%. In addition, the inhibition stood at 5.12% in [19] and 2.21% in [20].
